{"source": "paper PMC5540273", "about": "(PLoS ONE, 2017);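 further: KINOMEscan kinase panel screen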", "conditions_in_all_cases": "concentration: 1 μM, replicates: in singlicate; n = 1", "key": {"[1]": {"test_system": "DAPK2"}, "[2]": {"test_system": "DAPK3"}, "[3]": {"test_system": "T1, DCAMKL1", "T1 construct": "gene DCLK1"}, "[4]": {"test_system": "T2, DCAMKL2", "T2 construct": "gene DCLK2"}, "[5]": {"test_system": "T3, DCAMKL3", "T3 construct": "gene DCLK3"}, "[6]": {"test_system": "DDR1"}, "[7]": {"test_system": "DDR2"}, "[8]": {"test_system": "T4, DLK", "T4 construct": "gene MAP3K12"}, "[9]": {"test_system": "T5, DMPK2", "T5 construct": "gene CDC42BPG"}, "[10]": {"test_system": "DMPK"}}}
{"molecule": "Cc1cc(N2Cc3ccccc3C2)nc(Nc2ccc(S(=O)(=O)N3CCOCC3)cc2)n1.Cl", "note": "[GSK1669917]", "values": [{"measurement": "%Inh", "setting": "[1]", "value": 5, "unit": "%"}, {"measurement": "%Inh", "setting": "[2]", "value": 100, "unit": "%"}, {"measurement": "%Inh", "setting": "[3]", "value": 21, "unit": "%"}, {"measurement": "%Inh", "setting": "[4]", "value": 0, "unit": "%"}, {"measurement": "%Inh", "setting": "[5]", "value": 0, "unit": "%"}, {"measurement": "%Inh", "setting": "[6]", "value": 0, "unit": "%"}, {"measurement": "%Inh", "setting": "[7]", "value": 9, "unit": "%"}, {"measurement": "%Inh", "setting": "[8]", "value": 2, "unit": "%"}, {"measurement": "%Inh", "setting": "[9]", "value": 1, "unit": "%"}, {"measurement": "%Inh", "setting": "[10]", "value": 0, "unit": "%"}]}
{"molecule": "Cc1nnc(-c2ccc3occ(-c4ccc(S(C)=O)cc4)c3c2)[nH]1", "note": "(stereo not drawn)", "values": [{"measurement": "%Inh", "setting": "[1]", "value": 5, "unit": "%"}, {"measurement": "%Inh", "setting": "[2]", "value": 10, "unit": "%"}, {"measurement": "%Inh", "setting": "[3]", "value": 0, "unit": "%"}, {"measurement": "%Inh", "setting": "[4]", "value": 0, "unit": "%"}, {"measurement": "%Inh", "setting": "[5]", "value": 0, "unit": "%"}, {"measurement": "%Inh", "setting": "[6]", "value": 0, "unit": "%"}, {"measurement": "%Inh", "setting": "[7]", "value": 5, "unit": "%"}, {"measurement": "%Inh", "setting": "[8]", "value": 0, "unit": "%"}, {"measurement": "%Inh", "setting": "[9]", "value": 6, "unit": "%"}, {"measurement": "%Inh", "setting": "[10]", "value": 0, "unit": "%"}]}
{"molecule": "CCn1c(-c2cccnc2O)nc2cnccc21", "note": "[SB-736715]", "values": [{"measurement": "%Inh", "setting": "[1]", "value": 0, "unit": "%"}, {"measurement": "%Inh", "setting": "[2]", "value": 0, "unit": "%"}, {"measurement": "%Inh", "setting": "[3]", "value": 0, "unit": "%"}, {"measurement": "%Inh", "setting": "[4]", "value": 3, "unit": "%"}, {"measurement": "%Inh", "setting": "[5]", "value": 0, "unit": "%"}, {"measurement": "%Inh", "setting": "[6]", "value": 0, "unit": "%"}, {"measurement": "%Inh", "setting": "[7]", "value": 0, "unit": "%"}, {"measurement": "%Inh", "setting": "[8]", "value": 19, "unit": "%"}, {"measurement": "%Inh", "setting": "[9]", "value": 0, "unit": "%"}, {"measurement": "%Inh", "setting": "[10]", "value": 0, "unit": "%"}]}
{"molecule": "Cc1c(Cn2ccn3c(=O)cc(N4CCOCC4)nc23)cccc1C(F)(F)F", "note": "[GSK2289044]", "values": [{"measurement": "%Inh", "setting": "[1]", "value": 12, "unit": "%"}, {"measurement": "%Inh", "setting": "[2]", "value": 12, "unit": "%"}, {"measurement": "%Inh", "setting": "[3]", "value": 3, "unit": "%"}, {"measurement": "%Inh", "setting": "[4]", "value": 0, "unit": "%"}, {"measurement": "%Inh", "setting": "[5]", "value": 13, "unit": "%"}, {"measurement": "%Inh", "setting": "[6]", "value": 0, "unit": "%"}, {"measurement": "%Inh", "setting": "[7]", "value": 8, "unit": "%"}, {"measurement": "%Inh", "setting": "[8]", "value": 0, "unit": "%"}, {"measurement": "%Inh", "setting": "[9]", "value": 0, "unit": "%"}, {"measurement": "%Inh", "setting": "[10]", "value": 64, "unit": "%"}]}
{"molecule": "COc1ccc(C2=C(Nc3cccc(C(=O)O)c3)C(=O)NC2=O)cc1", "note": "[SB-390765]", "values": [{"measurement": "%Inh", "setting": "[1]", "value": 5, "unit": "%"}, {"measurement": "%Inh", "setting": "[2]", "value": 0, "unit": "%"}, {"measurement": "%Inh", "setting": "[3]", "value": 32, "unit": "%"}, {"measurement": "%Inh", "setting": "[4]", "value": 0, "unit": "%"}, {"measurement": "%Inh", "setting": "[5]", "value": 0, "unit": "%"}, {"measurement": "%Inh", "setting": "[6]", "value": 0, "unit": "%"}, {"measurement": "%Inh", "setting": "[7]", "value": 19, "unit": "%"}, {"measurement": "%Inh", "setting": "[8]", "value": 0, "unit": "%"}, {"measurement": "%Inh", "setting": "[9]", "value": 12, "unit": "%"}, {"measurement": "%Inh", "setting": "[10]", "value": 4, "unit": "%"}]}
{"molecule": "Cc1csc(-c2nc(Nc3ccncc3)c3ccccc3n2)n1", "note": "[GW869640]", "values": [{"measurement": "%Inh", "setting": "[1]", "value": 26, "unit": "%"}, {"measurement": "%Inh", "setting": "[2]", "value": 48, "unit": "%"}, {"measurement": "%Inh", "setting": "[3]", "value": 29, "unit": "%"}, {"measurement": "%Inh", "setting": "[4]", "value": 28, "unit": "%"}, {"measurement": "%Inh", "setting": "[5]", "value": 30, "unit": "%"}, {"measurement": "%Inh", "setting": "[6]", "value": 22, "unit": "%"}, {"measurement": "%Inh", "setting": "[7]", "value": 35, "unit": "%"}, {"measurement": "%Inh", "setting": "[8]", "value": 0, "unit": "%"}, {"measurement": "%Inh", "setting": "[9]", "value": 35, "unit": "%"}, {"measurement": "%Inh", "setting": "[10]", "value": 17, "unit": "%"}]}
{"molecule": "Cc1c(O)cccc1Nc1ccnc2ccc(C(F)(F)F)cc12.Cl", "note": "[GW466413]", "values": [{"measurement": "%Inh", "setting": "[1]", "value": 0, "unit": "%"}, {"measurement": "%Inh", "setting": "[2]", "value": 0, "unit": "%"}, {"measurement": "%Inh", "setting": "[3]", "value": 0, "unit": "%"}, {"measurement": "%Inh", "setting": "[4]", "value": 0, "unit": "%"}, {"measurement": "%Inh", "setting": "[5]", "value": 0, "unit": "%"}, {"measurement": "%Inh", "setting": "[6]", "value": 16, "unit": "%"}, {"measurement": "%Inh", "setting": "[7]", "value": 24, "unit": "%"}, {"measurement": "%Inh", "setting": "[8]", "value": 43, "unit": "%"}, {"measurement": "%Inh", "setting": "[9]", "value": 0, "unit": "%"}, {"measurement": "%Inh", "setting": "[10]", "value": 0, "unit": "%"}]}
{"molecule": "COc1cc2ncn(-c3cc(OCC4CCCO4)c(C(N)=O)s3)c2cc1OC", "note": "(stereo not drawn) [GSK204607]", "values": [{"measurement": "%Inh", "setting": "[1]", "value": 0, "unit": "%"}, {"measurement": "%Inh", "setting": "[2]", "value": 2, "unit": "%"}, {"measurement": "%Inh", "setting": "[3]", "value": 18, "unit": "%"}, {"measurement": "%Inh", "setting": "[4]", "value": 0, "unit": "%"}, {"measurement": "%Inh", "setting": "[5]", "value": 0, "unit": "%"}, {"measurement": "%Inh", "setting": "[6]", "value": 0, "unit": "%"}, {"measurement": "%Inh", "setting": "[7]", "value": 21, "unit": "%"}, {"measurement": "%Inh", "setting": "[8]", "value": 33, "unit": "%"}, {"measurement": "%Inh", "setting": "[9]", "value": 0, "unit": "%"}, {"measurement": "%Inh", "setting": "[10]", "value": 0, "unit": "%"}]}
{"molecule": "O=C(O)COc1ncnc2cc(-c3ccc4[nH]ncc4c3)sc12", "values": [{"measurement": "%Inh", "setting": "[1]", "value": 0, "unit": "%"}, {"measurement": "%Inh", "setting": "[2]", "value": 5, "unit": "%"}, {"measurement": "%Inh", "setting": "[3]", "value": 0, "unit": "%"}, {"measurement": "%Inh", "setting": "[4]", "value": 2, "unit": "%"}, {"measurement": "%Inh", "setting": "[5]", "value": 8, "unit": "%"}, {"measurement": "%Inh", "setting": "[6]", "value": 0, "unit": "%"}, {"measurement": "%Inh", "setting": "[7]", "value": 7, "unit": "%"}, {"measurement": "%Inh", "setting": "[8]", "value": 34, "unit": "%"}, {"measurement": "%Inh", "setting": "[9]", "value": 3, "unit": "%"}, {"measurement": "%Inh", "setting": "[10]", "value": 13, "unit": "%"}]}
